KDM5B inh: Primary screen for KDM5B Histone Demethylases FDH-coupled qHTS. AID 1347165, 2019. KDM5B demethylase, FDH-coupled NADH fluorescence (FDH is formaldehyde dehydrogenase). hit rate 2.6% among 220,000. Potency, µM (doses to about 57.7 µM), most hits filed as inhibitors; active = well fitted inhibition curve with a large enough effect; note: nearly all actives have a fitted effect of over 70% in size
Target sequence (Q9UGL1 whole entry, looked up): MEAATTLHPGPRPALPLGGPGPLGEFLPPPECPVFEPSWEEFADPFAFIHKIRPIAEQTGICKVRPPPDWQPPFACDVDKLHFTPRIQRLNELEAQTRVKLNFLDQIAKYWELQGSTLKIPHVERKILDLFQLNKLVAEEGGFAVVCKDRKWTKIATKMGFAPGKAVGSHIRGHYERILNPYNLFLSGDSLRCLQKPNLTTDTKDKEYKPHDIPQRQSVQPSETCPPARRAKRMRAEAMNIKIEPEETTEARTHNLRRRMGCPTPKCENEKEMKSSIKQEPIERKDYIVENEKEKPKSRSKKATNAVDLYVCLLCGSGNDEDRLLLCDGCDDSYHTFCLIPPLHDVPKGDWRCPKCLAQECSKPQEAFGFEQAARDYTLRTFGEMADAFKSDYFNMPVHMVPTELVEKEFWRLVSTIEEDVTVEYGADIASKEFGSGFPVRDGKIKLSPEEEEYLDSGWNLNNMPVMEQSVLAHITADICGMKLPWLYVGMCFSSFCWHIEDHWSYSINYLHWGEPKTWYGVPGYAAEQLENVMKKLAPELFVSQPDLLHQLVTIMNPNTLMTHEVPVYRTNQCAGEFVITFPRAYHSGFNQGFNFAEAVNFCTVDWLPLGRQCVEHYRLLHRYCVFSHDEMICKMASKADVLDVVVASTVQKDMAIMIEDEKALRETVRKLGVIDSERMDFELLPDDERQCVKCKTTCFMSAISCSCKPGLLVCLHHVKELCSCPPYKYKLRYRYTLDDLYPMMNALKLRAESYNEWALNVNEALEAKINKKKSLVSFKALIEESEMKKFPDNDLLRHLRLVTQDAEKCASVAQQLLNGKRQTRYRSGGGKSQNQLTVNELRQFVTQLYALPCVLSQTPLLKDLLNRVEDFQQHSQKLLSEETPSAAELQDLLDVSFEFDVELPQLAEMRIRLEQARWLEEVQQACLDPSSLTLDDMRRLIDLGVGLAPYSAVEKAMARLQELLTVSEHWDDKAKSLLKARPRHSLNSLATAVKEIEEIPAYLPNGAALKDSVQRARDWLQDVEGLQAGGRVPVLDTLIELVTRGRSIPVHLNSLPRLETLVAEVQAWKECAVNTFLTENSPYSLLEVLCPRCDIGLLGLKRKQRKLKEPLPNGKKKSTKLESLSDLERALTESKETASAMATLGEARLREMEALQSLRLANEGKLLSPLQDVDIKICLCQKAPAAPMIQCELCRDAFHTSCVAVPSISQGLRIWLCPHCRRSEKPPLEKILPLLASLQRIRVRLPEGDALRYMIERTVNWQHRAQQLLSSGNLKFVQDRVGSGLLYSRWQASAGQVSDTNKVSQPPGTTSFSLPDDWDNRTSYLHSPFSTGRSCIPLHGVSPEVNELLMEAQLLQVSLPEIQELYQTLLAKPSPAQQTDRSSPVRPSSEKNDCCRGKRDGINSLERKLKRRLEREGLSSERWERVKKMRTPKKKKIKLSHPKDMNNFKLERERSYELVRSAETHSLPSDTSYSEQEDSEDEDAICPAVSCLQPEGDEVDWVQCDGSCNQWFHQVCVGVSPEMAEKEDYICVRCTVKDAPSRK
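Inhibition is measured as reduced NADH fluorescence generation from FDH coupling to formaldehyde release. Truncated KDM5BΔAP at 200 nM final acts on H3K4me3 peptide (12.5 µM in substrate mix) in pH 7.5 HEPES buffer with Tween-20, 30 min, room temperature.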
Each line names hits and unclear results; the compound was inactive in the other large screens. The entries come from a sample that favours hits as a whole.

CCc1nc2c(=O)n(CC(=O)NCc3ccco3)nc(C)c2s1	none
CCc1ccc(-c2noc(CSc3ccc(S(=O)(=O)N4CCCCCC4)cn3)n2)cc1	none
CC1(c2noc(-c3ccccc3)n2)CCN(C(=O)C2CCN(S(=O)(=O)c3cnc[nH]3)CC2)CC1	none
CCn1nc(C(=O)Nc2nc(C)c(C(C)=O)s2)c2ccccc2c1=O	none
COc1ccc(C2CC(=O)Nc3c2c(C)nn3-c2ccc(Cl)nn2)cc1O (centres undefined)	none
CC(=O)Oc1c(-c2ccc(NC(=O)c3ccco3)cc2)c(C2CC2)nn1-c1cccc(C)c1	KDM5B inh 31.6µM
COc1ccc2c(c1)OCC(C(=O)NCc1csc(N3CCCC3)n1)C2 (centres undefined)	KDM5B inh 14.1µM
CCOC(=O)C1CCN(C(=O)c2ccc(CN(c3ccccc3)S(C)(=O)=O)cc2)CC1	none
CCOC(=O)C(NC(=O)c1ccc(C)cc1)C(=O)OCC	none
C/C(=N\OC(=O)c1ccccc1Br)c1ccc(C)cc1	none
COc1ccc(-c2nn3c(-c4ccccc4)nnc3c3ccccc23)cc1	none
O=C(CCCCCCC(=O)NCCN1CCCC1)NCCN1CCCC1	none
Cc1ccc(NC(=O)CCc2ncc(-c3ccc(C)c(C)c3)o2)c(O)c1	none
O=C(c1ccncc1)N1CCC2(CC1)CC(N(Cc1ccccc1)C1CC1)CCO2 (centres undefined)	none
CN1CCN(c2cc(=O)c3ccnc(N4CCOCC4)c3o2)CC1	none
CC(=O)Nc1cccc(-c2ccnc(-c3nnc(C)n3Cc3ccccc3)c2)c1	none
COc1ccc(OC)c(CNC(=O)c2nnn3c2COC(c2ccc(F)cc2)C3)c1 (centres undefined)	none
C#CCNC(=O)c1nc2sccn2c1Br	none
Cc1nc2ccc(C(=O)N(C)Cc3ccc(C(N)=O)cc3)cc2nc1C	none
CCOC(=O)CCNC(=O)N1CCc2c(nc(-c3ccccc3)[nH]c2=O)C1	none
COc1ccccc1-c1cc(C(=O)NCCc2ccc(Cl)cc2)nc2c1cnn2C	KDM5B inh 79µM
CN(C)c1ccc(-c2nnnn2[C@H]2CO[C@H]3[C@@H]2OC[C@@H]3NC(=O)CCC(=O)O)cc1	none
CCN(c1ccc(NC(=O)COc2ccccc2C(=O)c2cc(C#N)c(=O)n(C3CC3)c2)cc1)C(C)C	none
CC(C)CNc1ccc2c(n1)C(C)(C(=O)Nc1cccnc1)CN(Cc1ccccc1)C2 (centres undefined)	KDM5B inh 31.6µM
COCCn1cnc2ccc(-c3ccccc3Oc3ccccc3)nc2c1=O	none
CN(Cc1cc2n(n1)CCCNC2)Cc1nc(-c2ccccc2)cs1	none
C#CCNC(=O)Nc1ccc(C)cc1	none
Cc1ccc(C(=O)N(Cc2ccco2)Cc2ccco2)cc1	none
CC(=O)c1ccccc1NC(=O)COC(=O)c1cc(=O)c2ccccc2o1	none
CCCCCn1nc(C(=O)N2CCCC2c2nc3ccccc3s2)c2ccccc2c1=O (centres undefined)	none
CCOc1cc(=O)n2c(c1C(=O)Nc1ccc(Cl)cc1C)CCCC2	none
COc1ccc(NC(=O)c2cc3c(N(C)Cc4ccccc4)nc(C)cn3n2)cc1	KDM5B inh 32µM
CCOc1ccc2c(n1)CCN(C(=O)C1CCOCC1)C2	none
O=C(NCCc1cccc(Cl)c1)Nc1ccc(Cl)cc1F	none
CC(C)CCC(=O)Nc1cccc(S(=O)(=O)NC(C)(C)C)c1	none
Cc1cccc(CN2CCCC3(CCN(C(=O)Cc4cccnc4)C3)C2=O)c1 (centres undefined)	none
CCNc1ncc(C(=O)N(CCc2ccccc2)Cc2ccco2)cn1	KDM5B inh 28.2µM
COc1ccccc1-c1cc(C(=O)NC(C)C)nn2cccc12	none
COc1cccc(/C=C/c2nc(C#N)c(NCc3ccc4c(c3)OCO4)o2)c1	none
COC(=O)N1CC2(Cc3ccccc3N([S+](C)(=O)[O-])C2)C1	none
Cc1ccsc1C(=O)OCC(=O)N1c2ccccc2NC(=O)C1(C)C	none
COc1ccc(-c2noc(-c3ccc(S(=O)(=O)N4CCOCC4)o3)n2)cc1	none
N#Cc1cccc(-c2ccnc(N[C@H]3CO[C@H]4[C@@H]3OC[C@H]4OC(=O)Nc3cccc(C(F)(F)F)c3)n2)c1	none
COCC(=O)N[C@H]1CC[C@]2(C)CCC([C@H](C)C(=O)NCc3ccc(OC)c(OC)c3)[C@H](O)[C@H]2[C@@H]1C (some centres undefined)	none
CC1(COc2ccccc2)COc2ccc(C(=O)NCCc3ccccn3)cc2N1 (centres undefined)	KDM5B inh 32µM
N#CC1(c2ccc(-c3cccc(CN4CCOCC4)c3)cc2)CCCC1	none
Cc1nn(CC(=O)Nc2ccccc2)c(C)c1S(=O)(=O)N1CCC(C)CC1	none
COc1ccccc1C(=O)NCc1nnc2cc(-c3nc(C)no3)ccn12	KDM5B inh 10µM
Cc1cnc(C(=O)NC(c2ccccc2)c2ccccc2)cn1	none
COc1cccc(CN2CCNc3cc(Nc4cccnc4)ncc3C2)c1	none
COc1ccc(-c2nn(-c3ccccc3C)c(OC(C)=O)c2-c2ccc(NC(C)=O)cc2)cc1OC	KDM5B inh 28µM
COCCn1ccc2c(C3=CCOCC3)nc(-c3ccc4cn[nH]c4c3)cc21	KDM5B inh 39.8µM
COc1cccc(NC(=O)O[C@@H]2CO[C@H]3[C@@H]2OC[C@@H]3Nc2nccc(-c3ccccc3)n2)c1	none
CCc1ccc2nc(-c3ccncc3)cc(C(=O)O)c2c1	none
CCc1nc(NC(CCn2cncn2)c2ccccc2)c2cnn(C)c2n1 (centres undefined)	none
CCc1nn(-c2ccc(OC)cc2)c(Oc2ccccc2F)c1CCC(=O)NC(C)C	none
CCCn1c(C)cc(C(=O)CSc2nnc(COc3ccc(Cl)cc3)n2C)c1C	none
O=C1Nc2ccc(-c3cccc(C(F)(F)F)c3)cc2C(=O)N2CCN(C(=O)c3ccco3)C[C@@H]12	KDM5B inh 35.5µM
CC1(COCC2CC2)COc2ccc(C(=O)N3CCOCC3c3cccc(F)c3)cc2N1 (centres undefined)	KDM5B inh 35µM
COc1ccccc1-c1nc2nccc(-c3ccncc3)n2n1	none
COc1cccc(C(=O)c2sc(Nc3ccc(F)c(Cl)c3)nc2N)c1	none
O=C(NC[C@H]1Cn2c(-c3ccc4c(c3)OCO4)cnc2CO1)Nc1ccc(F)cc1	KDM5B inh 28µM
Cc1ccc(-c2cc3c(=O)n(CCNC(=O)Cc4cccc(F)c4)ccn3n2)c(C)c1	none
Cc1ccccc1S(=O)(=O)N1CCn2c(nn(CC3CC3)c2=O)C1	none
O=C(COc1ccccc1)Nc1cccn2nc(C3CCC3)nc12	none
CS(=O)(=O)c1ccc(CN2CCC[C@H]2c2nc(-c3ccnc(N4CCC(C(N)=O)CC4)c3)no2)cc1	KDM5B inh 28µM
CC1(CCCCc2ccccc2)COc2ccc(C(=O)Nc3cccnc3)cc2N1 (centres undefined)	KDM5B inh 28.2µM
O=C(Cc1ccc2ccccc2c1)Nc1nccs1	none
CCc1ccc(NC(=O)N2CCN(c3nnc(C)c4c(C)n(-c5ccc(C)cc5)nc34)CC2)cc1	none
O=C(c1cc(-c2ccc(Cl)cc2Cl)c2nncn2n1)N1CCOCC1	KDM5B inh 79.4µM
CCOc1cc(C(=O)NC(CC(=O)OC)c2cccs2)ccc1OC (centres undefined)	none
O=C1CCN(C(=O)Nc2ccccc2F)CCCC(C(=O)NCc2ccncc2)CCN1 (centres undefined)	none
COc1cccc(CCC(=O)N[C@@H]2COCC[C@@H]2Oc2cccc(F)c2)c1	none
CN(C)c1cccc(C(=O)N2CCNc3cnc(Nc4ccc(N5CCOCC5)cc4)nc3C2)c1	none
O=C(c1cc(-c2ccc(Cl)cc2Cl)on1)N1CCCC1	none
CC1CCCN1c1ccc(C(=O)N2CCC(Oc3cccnc3)CC2)cn1 (centres undefined)	none
CN1CCC(OC2CCN(S(=O)(=O)c3ccc(F)cc3F)CC2)CC1	none
CC(=O)N/N=C/c1cc(Cl)ccc1OCCCOc1cc(C)ccc1C(C)C	none
N#Cc1cccc(N2CCC3(CCC(=O)N(CC4CCCO4)C3)CC2)n1 (centres undefined)	KDM5B inh 25.1µM
Cc1cc(C)c(NC(=O)CSc2nncn2C)c(Cl)c1	none
COc1cc(NC(=O)c2cc(=O)c3cc(C)ccc3o2)cc(OC)c1	none
